IDE exosite FP – displaces the probe from the exo-site of human IDE | P14735 | purified IDE, FL-6b probe fluorescence polarization; hits give low values | z-score at 20 µM | 6.3% of 17,000 active | AID 1259349;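 active = z-score of -3 or lower, meaning strong loss of probe binding signal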;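 also: His-tagged human IDE residues 42-1019 made in E. coli with 30 nM FL-6b probe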
Numbers stand for hits; . = inactive. Only a selection was taken, and hits are over-represented in it overall.

SMILES	IDE exosite FP
O=S(=O)(c1cccc(F)c1)N1[C@@H]2CNC[C@H]1C2c1ccc(-c2ccccc2F)cc1 (stereo not given in full)	.
CS(=O)(=O)N1CC(=O)N2[C@H](C1)[C@@H](c1ccc(C#Cc3ccc(F)cc3)cc1)[C@@H]2CO	.
O=C(C1CCCCC1)N1CC(=O)N2[C@H](CO)[C@@H](c3ccc(-c4cccnc4)cc3)[C@@H]2C1	-5.08
Cc1cccc(-c2ccc([C@H]3[C@@H](CO)N4C(=O)CN(C(=O)NC5CCCCC5)C[C@@H]34)cc2)c1	-10
C[C@@H]1CCCCO[C@@H](CN(C)S(=O)(=O)c2cn(C)cn2)[C@H](C)CN([C@H](C)CO)C(=O)c2cc(N(C)C)ccc2O1	.
C[C@@H]1CN([C@H](C)CO)C(=O)c2ccccc2-c2ccccc2CO[C@@H]1CN(C)C(=O)[C@@H](Cc1ccccc1)N(C)C	.
C(=C\c1ccc(C2[C@@H]3CN(Cc4ccccn4)C[C@H]2N3)cc1)/c1ccccc1 (stereo not given in full)	-5.2
O=C(Cc1ccccn1)N1CC(=O)N2[C@H](CO)[C@@H](c3ccc(-c4ccc(F)cc4)cc3)[C@H]2C1	.
C[C@@H]1CN([C@H](C)CO)C(=O)CCCn2nncc2CO[C@@H]1CN(C)S(=O)(=O)c1ccc2c(c1)OCCCO2	.
COc1cccc(C#Cc2ccc3c(c2)O[C@@H](CN(C)C(=O)CN2CCOCC2)[C@@H](C)CN([C@@H](C)CO)S3(=O)=O)c1	.
COc1ccc2c3c(n(C)c2c1)[C@@H](CO)N(CC1CC1)CC31CN(S(=O)(=O)c2cn(C)cn2)C1	.
CCCNC(=O)Nc1ccc2c(c1)C(=O)N(C)C[C@@H](OC)[C@@H](C)CN(C)[C@H](C)CO2	.
O=C(c1cccc(F)c1)N1CC(=O)N2[C@@H](CO)[C@H](c3ccc(-c4ccccc4)cc3)[C@@H]2C1	.
O=C(c1ccc(F)cc1)N1CC(=O)N2[C@@H](CO)[C@@H](c3ccc(-c4ccccc4F)cc3)[C@@H]2C1	.
C[C@@H]1CCCCO[C@@H](CN(C)S(=O)(=O)c2cn(C)cn2)[C@H](C)CN([C@H](C)CO)C(=O)c2cc(NC(=O)Nc3cccc4ccccc34)ccc2O1	.
CCNC(=O)C[C@@H]1CC[C@H]2[C@@H](COC[C@H](O)CN2C(=O)c2ccccn2)O1	.
COc1ccccc1NC(=O)N1CCCCN2[C@H](CO)[C@@H](c3ccc(C#Cc4ccccc4)cc3)[C@H]2C1	.
O=C(CN1CCOCC1)N1CCCCN2[C@H](C1)[C@H](c1ccc(Br)cc1)[C@@H]2CO	.
CCC(=O)N1CC(=O)N2[C@H](CO)[C@@H](c3ccc(-c4ccccc4F)cc3)[C@@H]2C1	-5.18
O=C(CC1CC1)N1CC(=O)N2[C@H](C1)[C@@H](c1ccc(-c3cccnc3)cc1)[C@@H]2CO	.
COc1ccc2c3c(n(C)c2c1)[C@@H](CO)N(Cc1ccccc1)CC31CN(C(=O)c2ccccc2F)C1	.
O=C(C[C@@H]1C[C@@H]2c3cc(NC(=O)Nc4ccccc4F)ccc3O[C@@H]2[C@@H](CO)O1)NCc1ccccn1	.
O=S(=O)(c1ccccc1F)N1CCCCN2[C@H](C1)[C@H](c1ccc(-c3ccncc3)cc1)[C@@H]2CO	.
CC(C)(C)[S@](=O)N1Cc2cc(C(=O)NC3CCC3)nc(-c3cccc(Br)c3)c2[C@@H]1CCO	.
CC(C)NC(=O)N1CC(=O)N2[C@H](CO)[C@@H](c3ccc(/C=C/c4ccccc4)cc3)[C@H]2C1	-6.87
SMILES	IDE exosite FP
COc1cccc(C#Cc2ccc([C@H]3[C@H](C#N)N(C(=O)C4CC4)[C@H]3CO)cc2)c1	.
O=C(NC1CCCC1)N1CC(=O)N2[C@H](CO)[C@@H](c3ccc(-c4ccncc4)cc3)[C@H]2C1	.
Cc1cccc(-c2ccc([C@H]3[C@H]4CN(C(=O)c5ccccc5)CC(=O)N4[C@H]3CO)cc2)c1	.
C/C=C/c1ccc([C@H]2[C@@H](CO)N(C(=O)CN(C)C)C23CN(C(=O)C2CCOCC2)C3)cc1	.
CCCC(=O)Nc1ccc2c(c1)C(=O)N(C)C[C@H](OC)[C@@H](C)CN(Cc1ccc(F)cc1)[C@@H](C)CO2	.
CCC(=O)N1CCCCN2[C@H](C1)[C@H](c1ccc(C#CCOC)cc1)[C@@H]2CO	.
C[C@H](CO)N1C[C@H](C)[C@H](CN(C)C(=O)Nc2ccccc2)OCCCC[C@H](C)Oc2ccc(NC(=O)Nc3ccccc3)cc2C1=O	.
C[C@H](CO)N1C[C@H](C)[C@H](CN(C)C(=O)[C@H](Cc2ccccc2)N(C)C)OCc2ccccc2-c2ccccc2C1=O	.
CN1C(=O)c2cc(NC(=O)c3cccc(F)c3)ccc2OC[C@@H]2O[C@H](CC(=O)NCc3ccccc3Cl)CC[C@@H]21	.
CCCNC(=O)Nc1ccc2c(c1)C(=O)N(C)C[C@H](OC)[C@H](C)CN(C)[C@@H](C)CO2	.
CS(=O)(=O)N1[C@H](C#N)[C@H](c2ccccc2-c2ccccc2F)[C@H]1CO	.
CCS(=O)(=O)N1CC(=O)N2[C@H](CO)[C@H](c3ccc(-c4ccc(F)cc4)cc3)[C@@H]2C1	.
O=C(C[C@@H]1CC[C@H]2[C@@H](COC[C@H](O)CN2C(=O)c2cnccn2)O1)NCc1ccc(Cl)cc1	.
COc1ccc(C#Cc2ccc([C@H]3[C@@H](CO)N4C(=O)CN(C(=O)NC(C)C)C[C@H]34)cc2)cc1	.
O=C(C1CCOCC1)N1CC(=O)N2[C@H](CO)[C@H](c3ccc(/C=C/c4ccccc4)cc3)[C@@H]2C1	-4.8
CN(C)CC#Cc1ccc([C@@H]2[C@H]3CN(C(=O)C4CCC4)CCCCN3[C@H]2CO)cc1	.
C/C=C/c1ccc2c(c1)O[C@@H](CN(C)C(=O)Nc1ccc(OC)cc1)[C@H](C)CN([C@@H](C)CO)S2(=O)=O	.
CN1c2ccc(-c3cccc(C#N)c3)cc2[C@H]2[C@H](CCN2C(=O)CN2CCOCC2)[C@H]1CO	.

Screens: PubChem, Broad Institute
